Screening data from PubChem BioAssay.
AmpC inh no detg: blocks E. coli AmpC beta-lactamase in detergent-free assay; P00811; Potency, µM (top dose mostly 57.1 µM), inactives show at the top dose activity change, negative = inhibition, usual class: inhibitors; AID 485341; hit rate 0.52% among 330,000; AmpC nitrocefin hydrolysis, absorbance 480 nm, 0.0001% Triton;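 further: potency means the concentration at half of the fitted maximal effect; plate controls were no compound for no effect and no enzyme for full effect; nearly all actives have a fitted effect of over 20% in size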
Target sequence (P00811 whole entry, looked up): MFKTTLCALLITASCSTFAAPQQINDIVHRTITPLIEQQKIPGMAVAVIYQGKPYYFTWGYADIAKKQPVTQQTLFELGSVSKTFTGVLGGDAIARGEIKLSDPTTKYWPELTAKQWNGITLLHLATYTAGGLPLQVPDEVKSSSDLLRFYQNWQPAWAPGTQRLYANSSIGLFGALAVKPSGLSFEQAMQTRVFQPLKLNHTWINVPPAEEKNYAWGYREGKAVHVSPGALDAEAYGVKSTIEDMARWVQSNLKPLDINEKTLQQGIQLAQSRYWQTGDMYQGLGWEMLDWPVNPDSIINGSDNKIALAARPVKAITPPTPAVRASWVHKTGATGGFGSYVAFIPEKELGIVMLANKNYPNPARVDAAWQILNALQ
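AmpC (5.3 nM in the dispensed reagent) in 20 mM phosphate pH 7.0 with 0.01% (detergent screen) or 0.0001% Triton X-100 was preincubated with compounds for 15 min at room temperature. Nitrocefin was then added from an 800 uM solution, and hydrolysis was followed at 480 nm.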
Vaccinia mCherry: inhibitors of vaccinia virus infection (mCherry reporter signal); Potency, µM (highest dose often 36.5 µM), without a hit: at the highest dose activity change, negative = inhibition, most hits filed as inhibitors; hit rate 0.63% among 310,000; Vaccinia virus mCherry reporter infection, fluorescence; calls by dose curve; tested in A549 cells; further: potency means the concentration at half of the fitted maximal effect; on the % scale 0 is the no-effect control and ±100 the full control effect; nearly all actives have a fitted effect of over 35% in size
Vaccinia Venus: inhibitors of vaccinia virus (Venus reporter); Vaccinia virus Venus reporter expression, fluorescence; Potency, µM (highest dose often 36.5 µM), without a hit: at the highest dose activity change, negative = inhibition, most hits filed as inhibitors; hit rate 0.46% among 330,000; calls by dose curve; tested in A549 cells; further: potency means the concentration at half of the fitted maximal effect; on the % scale 0 is the no-effect control and ±100 the full control effect; nearly all actives have a fitted effect of over 30% in size
SARS PLpro yeast-1: SARS-CoV PLP inhibition in yeast; S. cerevisiae expressing SARS-CoV PLpro, growth rescue; Potency, µM (titrated, usually from 32.9 µM), for inactives: at the top dose activity, positive = growth rescue, actives largely listed as activators; hit rate 0.19% among 330,000; AID 485353; calls by dose curve; further: potency means the concentration at half of the fitted maximal effect; 0% is about no effect; nearly all actives have a fitted effect of over 55% in size
AmpC inh detg: blocks E. coli AmpC beta-lactamase in detergent assay; P00811; AmpC hydrolysis of nitrocefin, absorbance 480 nm, 0.01% Triton; Potency, µM (series often up to 114 µM), for inactives: at the top dose activity change, negative = inhibition, usual class: inhibitors; hit rate 0.041% among 370,000;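 further: potency means the concentration at half of the fitted maximal effect; 0% = no-compound wells and -100% = no-enzyme wells; nearly all actives have a fitted effect of over 25% in size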
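20 mM phosphate pH 7.0 + 0.01% (detergent screen) or 0.0001% Triton X-100; 5.3 nM AmpC reagent; cpd preinc 15 min RT; nitrocefin (800 uM stock) to start; A480 q20 s × 4 min; Activity was normalised to no-enzyme and no-compound control wells.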
SARS PLpro yeast-2: Inhibits SARS-CoV PLP in yeast, hit validation | shares compounds with SARS PLpro yeast-1 | yeast expressing SARS-CoV PLpro, growth phenotype rescue | calls only | hit rate 19% among 1,000; call rule not given here
* marks the source's active call; other numbers are inactive results; i = inactive; ? = inconclusive; . = not tested or not shown; + = active, no number. Hits are enriched below; roughly 1.3% of the tested compounds scored in any of these assays. Unless noted, the call rests on the fitted dose curve; in most records, active means well fitted curve in the direction sought with a large enough effect; inconclusive means small, poorly fitted or top-dose-only effect, or another doubt; inactive means no such curve, though single readings can be large; an effect the other way counts as inactive or inconclusive.

SMILES	AmpC inh no detg	Vaccinia mCherry	Vaccinia Venus	SARS PLpro yeast-1	AmpC inh detg	SARS PLpro yeast-2
CCCOc1ccccc1NC(=O)Nc1ccccc1Cl	-30.4%	-2.8%	-11.4%	1.1%	?	.
COc1ccc2[nH]c(C)c(CCNC(=S)Nc3cc(C)ccc3C)c2c1	-6.1%	-16.3%	-13.7%	-15.6%	?	.
Cn1ncc(Cl)c1C(=O)N/N=C/c1ccccn1	-8.5%	-7.9%	-7.6%	?	-13.6%	+
Cc1ccc(NC(=S)Nc2ccc3cn[nH]c3c2)cc1C	-18.4%	.	.	2.51µM*	-13.3%	?
CCOc1cc(N2CCCC2)ccc1[N+](=O)[O-]	-2.5%	-26.3%	-11.8%	?	-6.5%	i
COc1ccc(C(=O)CC(=O)C(=O)Nc2cc(Cl)c(OC)cc2OC)cc1	-31.1%	.	.	?	2.0%	+
CC(C)(C)c1ccc(OCCCC(=O)Nc2nnc(C3CC3)s2)cc1	.	i	-24.6%	.	.	.
O=C(CSc1oc(-c2ccc(F)cc2)nc1S(=O)(=O)c1ccc(F)cc1)NCC1CCCO1 (configuration not stated)	-16.4%	1.0%	-3.1%	?	-9.6%	i
COc1ccccc1N1CCN(c2csc3ccc(Cl)cc3c2=O)CC1	.	-24.8%	-23.0%	.	2.8%	.
O=C(Nc1ccccc1Cl)N1CCN(c2ccc3nnc(-c4ccccc4)n3n2)CC1	1.9%	?	?	-5.4%	-14.2%	.
O=C(NCc1cccnc1)c1ccc(-c2ccc(Cl)cc2)o1	14.7%	.	.	-1.1%	2.0%	.
O=C(CNCCCO)Nc1cc(C(F)(F)F)cc(NC(=O)CNCCCO)c1Cl	-8.1%	i	10.4%	?	?	i
Cc1ccc2c(CSc3nnc4ccccn34)cc(=O)oc2c1C	-13.4%	-1.1%	-16.1%	3.55µM*	-11.0%	i
Cc1cccc(C)c1NC(=O)NN(C(=O)c1ccccc1)C(C)(C)C	-8.4%	i	-10.5%	2.51µM*	6.3%	i
COc1cc(NS(=O)(=O)c2ccc(NC(=O)COc3ccc(C)cc3)cc2)nc(OC)n1	-43.6%	.	.	11.2µM*	?	i
O=C(Nc1cccc(S(=O)(=O)C(F)F)c1)c1ccc(S(=O)(=O)N2CCCCC2)cc1	-26.4%	?	?	-0.8%	?	.
CCN([C@H](CO)CC(C)C)S(=O)(=O)c1ccccc1	-7.7%	-26.8%	-9.6%	4.2%	.	.
O=C(N/N=C/c1cc([N+](=O)[O-])cc([N+](=O)[O-])c1O)/C(=C\c1cccs1)NC(=O)c1ccccc1	-21.5%	-4.1%	16.1%	?	?	+
O=S(=O)(NCc1nnc2n1CCN(Cc1ccccc1Cl)CC2)c1ccccc1	.	i	-9.7%	.	.	.
Cc1ccc2c(c1)CC1(CN2C)C(=O)OC2(CCCCC2)OC1=O	24.5%	-28.0%	?	6.6%	-8.1%	.
Cc1cc(SCC(=O)N/N=C/c2ccc(O)cc2O)c(C)cc1Br	-36.9%	.	.	10µM*	1.6%	i
CCOC(=O)N1CCc2c(sc3c2c(=O)n(-c2ccc(Cl)cc2)c(=O)n3CC(C)C)C1	.	-14.4%	-16.3%	.	6.8%	.
Cc1ccc2cccnc2c1N	-3.6%	-3.9%	-0.9%	?	-6.2%	i
COc1ccc(CNC(=S)NC2CCCC2)cc1	-8.4%	-8.7%	-4.0%	?	-8.4%	+
CC1(C(=O)NCc2cccc(Cl)c2)Cc2c(-c3cccc(C(N)=O)c3)ccnc2O1 (configuration not stated)	.	5.0%	-13.6%	.	.	.
SMILES	AmpC inh no detg	Vaccinia mCherry	Vaccinia Venus	SARS PLpro yeast-1	AmpC inh detg	SARS PLpro yeast-2
CCCOc1ccc(/C=N/Nc2cc(N3CCOCC3)ncn2)c(O)c1	32.0%	.	.	5.01µM*	-12.6%	+
Cc1c(NC(=O)COc2ncnc3c(Cl)cc(Cl)cc23)c(=O)n(-c2ccccc2)n1C	-5.6%	-10.1%	-3.6%	?	-14.9%	i
Cc1ccc(N2CN(Cc3cccnc3)CNC2=S)c(C)c1	-8.7%	-12.8%	-7.5%	-14.1%	-3.0%	.
COc1cc2nc(CCNCc3ccccc3)nc(NC3CCN(C)CC3)c2cc1OC	.	i	-15.6%	.	.	.
O=C(O)c1ccc(NCc2ccc3c(c2)OCO3)cc1	-20.8%	-11.5%	-1.6%	?	?	i
COCc1cc(CN2CCN(C)CC2)c(O)c2ncccc12	73.7%	.	.	?	-2.9%	.
CSc1ccc2cc(CNCc3ccccc3F)c(N3CCCC(CO)C3)nc2c1 (configuration not stated)	.	-7.0%	-2.6%	.	.	.
COC(=O)c1cnc(N2CCN(c3ccccc3F)CC2)c2ccccc12	.	-19.9%	-13.9%	.	24.2%	.
Cc1nc2ccccc2nc1N/N=C/c1ccc(O)cc1	-30.9%	.	.	-2.7%	-2.6%	.
C[n+]1ccc(/C=C/c2ccc([N+](C)(C)C)cc2)c2ccccc21	.	i	458.1%	.	.	.
CN(CC1CCCO1)S(=O)(=O)c1ccc(C(=O)Nc2ccc(S(N)(=O)=O)cc2)cc1 (configuration not stated)	-6.2%	-10.9%	-6.6%	0.398µM*	2.7%	i
CCOC(=O)c1ccccc1NC(=O)CN1CCCN(Cc2cc(C)ccc2C)S1(=O)=O	.	-23.8%	-14.1%	.	16.6%	.
CCc1cc(C(=O)NCC2Cc3cc(C)cc(-c4cc(C(C)=O)ccc4F)c3O2)n(C)n1 (configuration not stated)	.	-25.8%	-23.3%	.	.	.
COc1cc(CNCCN(C)C)c(Br)cc1OCC(=O)NCc1ccccc1	-7.2%	-3.5%	-2.6%	7.0%	?	.
COCC1CCCN(Cc2ccc3c(c2)CN(C(=O)c2sc(C)nc2C)CCO3)C1 (configuration not stated)	.	0.2%	8.8%	.	.	.
CC(=O)O[C@@]12CO[C@@H]1C[C@@H](O)[C@@]1(C)C(=O)[C@H](O)C3=C(C)[C@@H](OC(=O)[C@H](O)[C@@H](NC(=O)c4ccccc4)c4ccccc4)C[C@@](O)([C@@H](OC(=O)c4ccccc4)C12)C3(C)C (some centres not stated)	243.0%	?	-21.1%	?	-9.5%	?
CC(=O)c1cccc(NC(=O)CSc2ccc(-c3ccccn3)nn2)c1	-10.6%	?	-23.9%	?	-2.8%	+
COC(=O)[C@@H]1CCCN1Cc1ccc2c(c1)CN(Cc1ccc3c(c1)CCO3)CCO2	.	-6.1%	0.0%	.	.	.
CC(C(=O)NCc1ccc2c(c1)OCO2)N1c2cccc3cccc(c23)S1(=O)=O (configuration not stated)	-9.9%	-9.4%	-16.0%	?	-4.6%	+
COc1ccc(C2c3sc(=O)[nH]c3SC3C4CCC(C4)C23)cc1OC (configuration not stated)	-43.3%	.	-25.0%	-36.0%	2.9%	.
C#CCSc1nnc(CSc2nc3ccccc3s2)n1-c1ccccc1	-14.4%	.	.	?	4.7%	?
O=C(CSc1nnc(-c2ccccc2O)n1Cc1ccccc1)NNC(=O)c1ccccc1O	-37.6%	-24.0%	-16.7%	6.31µM*	-12.2%	+
Cn1c(N)c(C(=O)COC(=O)CCc2c[nH]c3ccccc23)c(=O)n(C)c1=O	-9.0%	.	16.9%	3.55µM*	?	i
NC(=O)c1ccc(NC(=O)COC(=O)/C=C/c2cn(-c3ccccc3)nc2-c2cccnc2)cc1	-38.3%	-14.4%	-6.0%	?	-1.9%	i
